Reference: PubChem BioAssay (NCI)
About 83,000 compounds went through this panel and 20% of them were active in at least one assay; those are over-represented in the sample as a whole.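 Each cell line was grown in a 96-well plate and treated with one concentration of compound for 48 hours. Values below 10 were considered active.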

What was measured:
Assay in all cases: NCI-60 one-dose screen, 48 h (100 = growth as untreated, 0 = no growth, -100 = all killed)
Conditions in all cases: 10 µM unless noted
NCI-H226 lung = test system: NCI-H226 lung
NCI-H322M lung = test system: NCI-H322M lung
HOP-62 NSCLC = test system: HOP-62 NSCLC
NCI-H460 lung = test system: NCI-H460 lung
HOP-92 NSCLC = test system: HOP-92 NSCLC
NCI-H522 lung = test system: NCI-H522 lung
A549/ATCC NSCLC = test system: A549/ATCC NSCLC
786-0 renal = test system: 786-0 renal
COLO 205 colon = test system: COLO 205 colon
DU-145 prostate = test system: DU-145 prostate
K-562 leukemia = test system: K-562 leukemia
MALME-3M melanoma = test system: MALME-3M melanoma
MDA-MB-231 breast = test system: MDA-MB-231 breast
RXF 393 renal = test system: RXF 393 renal
SF-268 CNS = test system: SF-268 CNS
SF-295 CNS = test system: SF-295 CNS
SF-539 CNS = test system: SF-539 CNS
UACC-257 melanoma = test system: UACC-257 melanoma
M14 melanoma = test system: M14 melanoma

Measured: growth

CCOS(=O)(=O)c1ccc([N+](=O)[O-])cc1
inactive: NCI-H226 lung 101% | NCI-H322M lung 102% | HOP-62 NSCLC 100% | NCI-H460 lung 107% | HOP-92 NSCLC 99.4% | NCI-H522 lung 94.3% | A549/ATCC NSCLC 86.1% | 786-0 renal 107% | COLO 205 colon 109% | DU-145 prostate 108% | K-562 leukemia 99.2% | MALME-3M melanoma 113% | MDA-MB-231 breast 106% | RXF 393 renal 120% | SF-268 CNS 103% | SF-295 CNS 101% | SF-539 CNS 102% | UACC-257 melanoma 94.5% | M14 melanoma 105%

CCCc1cccc(CCC)c1NC(=O)Nc1cc(Cl)cc(Cl)c1
inactive: NCI-H226 lung 98.1% | NCI-H322M lung 96.8% | HOP-62 NSCLC 104% | NCI-H460 lung 118% | HOP-92 NSCLC 98.8% | NCI-H522 lung 85.7% | A549/ATCC NSCLC 93.8% | 786-0 renal 93.9% | COLO 205 colon 120% | DU-145 prostate 107% | K-562 leukemia 100% | MALME-3M melanoma 87.5% | MDA-MB-231 breast 90.2% | RXF 393 renal 116% | SF-268 CNS 94.9% | SF-295 CNS 109% | SF-539 CNS 92.4% | UACC-257 melanoma 86%

Cc1cccc(C)c1NC(=S)/N=C\c1c(O)[nH]c(=O)[nH]c1=O
inactive: NCI-H226 lung 100% | NCI-H322M lung 98.5% | HOP-62 NSCLC 87.7% | NCI-H460 lung 105% | HOP-92 NSCLC 102% | NCI-H522 lung 86.4% | A549/ATCC NSCLC 79.4% | 786-0 renal 101% | COLO 205 colon 103% | DU-145 prostate 111% | MDA-MB-231 breast 96.6% | RXF 393 renal 108% | SF-268 CNS 98% | SF-295 CNS 97.9% | SF-539 CNS 112% | UACC-257 melanoma 81.8% | M14 melanoma 98.4%

O=C(O)c1cc(I)ccc1O
inactive: NCI-H226 lung 99% | NCI-H322M lung 95.7% | HOP-62 NSCLC 100% | NCI-H460 lung 108% | HOP-92 NSCLC 121% | NCI-H522 lung 111% | A549/ATCC NSCLC 93.3% | 786-0 renal 107% | COLO 205 colon 127% | DU-145 prostate 116% | K-562 leukemia 114% | MALME-3M melanoma 90.3% | MDA-MB-231 breast 110% | SF-268 CNS 111% | SF-295 CNS 105% | SF-539 CNS 97.7% | UACC-257 melanoma 104% | M14 melanoma 110%

CC1(C)CC(=O)C=C(N)C1
inactive: NCI-H226 lung 103% | NCI-H322M lung 106% | HOP-62 NSCLC 103% | NCI-H460 lung 121% | HOP-92 NSCLC 109% | NCI-H522 lung 89.6% | A549/ATCC NSCLC 94.8% | 786-0 renal 106% | COLO 205 colon 134% | DU-145 prostate 128% | K-562 leukemia 146% | MALME-3M melanoma 155% | MDA-MB-231 breast 104% | RXF 393 renal 94.4% | SF-268 CNS 110% | SF-295 CNS 98.7% | SF-539 CNS 127% | UACC-257 melanoma 87.2% | M14 melanoma 102%

O=C1NC(=O)/C(=C\c2ccncc2)N1
inactive: NCI-H226 lung 99.8% | NCI-H322M lung 107% | HOP-62 NSCLC 94.2% | NCI-H460 lung 102% | HOP-92 NSCLC 85.7% | NCI-H522 lung 94.7% | A549/ATCC NSCLC 106% | 786-0 renal 106% | COLO 205 colon 103% | K-562 leukemia 117% | MALME-3M melanoma 103% | MDA-MB-231 breast 99.1% | RXF 393 renal 102% | SF-268 CNS 97.6% | SF-295 CNS 104% | SF-539 CNS 92.7% | UACC-257 melanoma 97.7% | M14 melanoma 92.6%

C=CCC(OC(C)=O)c1ccc(C(C)C)cc1 (centres undefined)
inactive: NCI-H226 lung 106% | NCI-H322M lung 120% | HOP-62 NSCLC 109% | NCI-H460 lung 106% | HOP-92 NSCLC 86.7% | NCI-H522 lung 86.6% | A549/ATCC NSCLC 92.3% | 786-0 renal 108% | COLO 205 colon 122% | DU-145 prostate 118% | K-562 leukemia 108% | MALME-3M melanoma 124% | MDA-MB-231 breast 122% | RXF 393 renal 113% | SF-268 CNS 110% | SF-295 CNS 126% | SF-539 CNS 104% | UACC-257 melanoma 105% | M14 melanoma 114%

CCOC(=O)/C(C#N)=C\c1c[nH]c2ccccc12
inactive: NCI-H226 lung 79.8% | NCI-H322M lung 110% | HOP-62 NSCLC 80.7% | NCI-H460 lung 109% | HOP-92 NSCLC 81.6% | NCI-H522 lung 70.4% | A549/ATCC NSCLC 105% | 786-0 renal 114% | COLO 205 colon 98.7% | DU-145 prostate 111% | MALME-3M melanoma 116% | MDA-MB-231 breast 80.9% | SF-268 CNS 101% | SF-295 CNS 107% | SF-539 CNS 103% | UACC-257 melanoma 105% | M14 melanoma 97.1%

CC(=O)c1cccs1
inactive: NCI-H226 lung 98.8% | NCI-H322M lung 97.7% | HOP-62 NSCLC 83.8% | NCI-H460 lung 104% | HOP-92 NSCLC 90.8% | NCI-H522 lung 89.3% | A549/ATCC NSCLC 92% | 786-0 renal 95.1% | COLO 205 colon 116% | DU-145 prostate 109% | K-562 leukemia 108% | MALME-3M melanoma 115% | MDA-MB-231 breast 101% | RXF 393 renal 96.6% | SF-268 CNS 103% | SF-295 CNS 97.3% | SF-539 CNS 95.6% | UACC-257 melanoma 96.3% | M14 melanoma 102%
